Bioassay records: PubChem, Johns Hopkins Ion Channel Center
TMEM16A inh – TMEM16A chloride channel inhibitors, primary screen, cell-based, HTS. Anoctamin-1 (Mus musculus), Q8BHY3. HEK293 TMEM16A/YFP iodide influx fluorescence, ionomycin. normalized B-score (activity score, 25-100; higher = stronger inhibition) at 10 µM. actives 1.2% (n = 310,000). AID 588511, 2011;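 active = ratio plate-corrected score three or more library SD toward inhibition, starting fluorescence score within five deviations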;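 also: score derived from kinetic fluorescence span divided by baseline fluorescence per well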
CHT block – inhibitors of human choline transporter CHT; High affinity choline transporter 1 (Homo sapiens), Q9GZV3; CHT-expressing cells, membrane potential dye, choline response; stronger effect = lower value; B-score at 10 µM; actives 0.86% (n = 310,000); AID 488975, 2010;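 active = B-score over 3 SD under the library average, and starting fluorescence ratio not unusually high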;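 also: choline stimulus applied at its EC90 after an EC20 pre-addition; B-score computed on integrated fluorescence ratio after choline addition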
Target sequence (Q9GZV3 whole entry, looked up): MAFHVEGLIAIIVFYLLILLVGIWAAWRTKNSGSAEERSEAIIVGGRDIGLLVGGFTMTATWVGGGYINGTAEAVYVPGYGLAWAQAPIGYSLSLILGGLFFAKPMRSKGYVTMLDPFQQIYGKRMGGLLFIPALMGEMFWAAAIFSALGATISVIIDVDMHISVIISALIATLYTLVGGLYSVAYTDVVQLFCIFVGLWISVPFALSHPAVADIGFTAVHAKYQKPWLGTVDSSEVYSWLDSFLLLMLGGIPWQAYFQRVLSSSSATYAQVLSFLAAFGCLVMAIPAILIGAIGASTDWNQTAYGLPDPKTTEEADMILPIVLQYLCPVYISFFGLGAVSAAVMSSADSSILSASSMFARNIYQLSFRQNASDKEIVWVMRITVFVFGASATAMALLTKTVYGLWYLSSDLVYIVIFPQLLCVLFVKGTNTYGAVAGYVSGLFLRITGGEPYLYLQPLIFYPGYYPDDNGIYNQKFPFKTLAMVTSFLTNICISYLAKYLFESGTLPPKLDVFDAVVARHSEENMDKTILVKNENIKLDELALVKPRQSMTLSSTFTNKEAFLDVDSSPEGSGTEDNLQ
ANO1 activ – TMEM16A chloride channel activators or potentiators, primary screen, cell-based, HTS. Anoctamin-1 (Mus musculus), Q8BHY3. HEK293 TMEM16A/YFP-H148Q/I152L, iodide quench fluorescence; stronger effect = lower value. B-score at 10 µM. actives 0.3% (n = 340,000). AID 623877, 2012;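 active = fluorescence-ratio B-score plate-corrected deviation score at least 3 library SD below zero, with starting fluorescence score within 5 deviations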;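 also: channel opened by trigger with iodide after compound preincubation; score built on the fluorescence ratio of max minus min over baseline; more negative score means more quench and so TMEM16A activation or potentiation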
CHT allo act – CHT positive allosteric modulators, primary screen, cell-based, membrane potential dye, choline EC20; High affinity choline transporter 1 (Homo sapiens), Q9GZV3; CHT-expressing cells; stronger effect = higher value; LV-AA mutant CHT in HEK293 cells; B-score at 10 µM; actives 0.49% (n = 310,000);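 active = initial fluorescence not abnormally high and integrated response B-score, plate-corrected, over 3 SD above library mean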
CHT activ conf – CHT activators, confirmation, cell-based, membrane potential dye, duplicate; shares compounds with CHT allo act; CHT-expressing cells, membrane potential dye fluorescence (FDSS); % of choline EC20–EC90 response window; HEK293 expressing CHT LV-AA mutant; choline added at its EC20; activation, % at 10 µM; actives 91% (n = 2,500); AID 504833, 2011;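 active = primary screen active, with duplicate mean activation above negative control mean plus 3 SD, cut at about 11% in these data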
HEK293 MP dye – membrane potential response in parental HEK293 cells, counter-screen for CHT activator project, cell-based, membrane potential dye | shares compounds with CHT allo act | membrane potential dye fluorescence (FDSS); measured after EC20 choline addition | ratio readout change at 10 µM, hits read low | actives 62% (n = 2,500) | AID 623908, 2012;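 active = duplicate-averaged ratio beyond 3 SD from buffer wells, up or down, though filed actives are nearly all decreases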
Each line names hits and unclear results; the compound was inactive in the other large screens (follow-up assays come after a bar, where shown); ! = a repeat was not active. Most compounds without a hit are left out; they make up all but 2.3% or so of the library.

COc1c(N2C[C@@H]3CCCN[C@@H]3C2)c(F)cc2c(=O)c(C(=O)O)cn(C3CC3)c12	CHT allo act 7.8 | CHT activ conf 35 | HEK293 MP dye -42
CCCn1c2ccccc2c2cnn(CC(=O)O)c(=O)c21	none
CC(=O)Oc1ccc2nc(-c3cccs3)oc(=O)c2c1	none
Cc1cc(N2CCCC2)nc2ccc(NC(=S)NC(C)C)cc12	none | CHT activ conf 21.2 | HEK293 MP dye -50.7
O=[N+]([O-])c1cccc(-c2cc3cccc[n+]3cc2-c2cccc([N+](=O)[O-])c2)c1	CHT allo act 13.6 | CHT activ conf 76.7 | HEK293 MP dye -74.8
O=C(Nc1nc2c(Cl)cccc2s1)C1CC1	none
Cn1nnnc1SCc1nnc(-c2ccccc2Br)o1	none
COc1ccc(C)cc1N(CC(=O)NC1CCCC1)C(=O)CCC(=O)Nc1nc(C)cs1	none
COc1ccc(OC)c(C(c2nnnn2C2CCCC2)N2CCN(c3ccccc3F)CC2)c1 (stereo unspecified)	none | CHT activ conf 35 | HEK293 MP dye inactive
Cc1cc2oc(C(=O)Nc3ccc(S(=O)(=O)Nc4onc(C)c4C)cc3)cc(=O)c2cc1Cl	none | CHT activ conf 37.2 | HEK293 MP dye -34.7
Cc1cc(NCCCn2ccnc2)n2nc(-c3ccc(F)cc3)cc2n1	CHT allo act 8 | CHT activ conf 42 | HEK293 MP dye -71
Cc1nc(NC(C)c2ccccc2)c2c3c(sc2n1)CCC3 (stereo unspecified)	none | CHT activ conf 18.1 | HEK293 MP dye inactive
CN1CCN(c2nc3c(c(=O)[nH]c(=O)n3C)n2CCCSc2ncccn2)CC1	CHT allo act 7.69 | CHT activ conf 46.2 | HEK293 MP dye -54.1
CSc1nc(NCCCO)c2c3c(sc2n1)CN(C)CC3	none | CHT activ conf 41 | HEK293 MP dye -47
Cc1c(Cc2ccccc2)c(=O)oc2c(O)c(O)ccc12	none (no result: TMEM16A inh, CHT block, CHT allo act)
CN1CCCC1=Nc1c2c(nc3ccccc13)N(C)CC2	CHT allo act 8.93 | CHT activ conf 61.1 | HEK293 MP dye -57.2
c1ccc2c(N3CCOCC3)nc(-c3ccncc3)nc2c1	CHT allo act 7.1 | CHT activ conf 83 | HEK293 MP dye -57
Cc1ccc(SCc2nc3ccccc3[nH]2)cc1	none
O=C(Nc1ccc(S(=O)(=O)Nc2nccs2)cc1)c1ccc(F)cc1	none
CCCCS(=O)(=O)N1CCC(C(=O)Oc2ccc(Cl)cc2)CC1	none
CCOC(=O)c1c[nH]c2c(Cl)c(Cl)ccc2c1=O	none | CHT activ conf 39 | HEK293 MP dye -37
CCOc1ccccc1N1CCN(C2=C(NS(=O)(=O)c3cccs3)C(=O)c3ccccc3C2=O)CC1	none
CCOC(=O)c1c[nH]c2c(Cl)ccc(Cl)c2c1=O	CHT allo act 7.2 | CHT activ conf 69 | HEK293 MP dye -64
COC(=O)c1cc2c(ccn2-c2ccc(F)cc2)n1CC(C)C	TMEM16A inh 100 | CHT activ conf 24 | HEK293 MP dye inactive
C/C(=N\NC(=O)c1nnn(-c2nonc2N)c1CN1CCCCC1)c1ccccc1O	none
Cc1cccc(C(=O)Nc2scc(CC(C)C)c2C(=O)O)c1	none
COc1ccc(C)cc1Nc1ccc(C(=O)O)cc1[N+](=O)[O-]	none
N/C(=N\OC(=O)c1ccncc1)c1cccc([N+](=O)[O-])c1	CHT allo act 7.3 | CHT activ conf 37 | HEK293 MP dye -46
CCCCCCn1c(CN2CCN(CCO)CC2)nc2c1c(=O)n(C)c(=O)n2C	CHT allo act 8.1 | CHT activ conf 59.7 | HEK293 MP dye -55.7
Cc1ccc(N(CC(=O)N/N=C/c2cc(C)n(-c3ccccc3)c2C)S(C)(=O)=O)c(C)c1	none | CHT activ conf 24.0 | HEK293 MP dye inactive
CCc1cccc(OCCn2nc(C(=O)O)c3ccccc3c2=O)c1	none | CHT activ conf 30 | HEK293 MP dye inactive
O=C(CNC(=O)c1cc(Cl)cc([N+](=O)[O-])c1)OCC(=O)N1CCCCC1	none (no result: TMEM16A inh, CHT block, CHT allo act)
Cc1ccc(S(=O)(=O)CCC(=O)OCC(=O)c2c(N)n(CC(C)C)c(=O)n(C)c2=O)cc1	none
Cc1cc2c(cc1S(=O)(=O)N1CCN(c3cccc(C)c3C)CC1)OCC(=O)N2	none
Cc1cccc(CCNC(=O)c2cc(=O)[nH]c3ccc(Br)cc23)c1	none (no result: ANO1 activ)
Cc1ccc(S(=O)(=O)N(C)C(C)CCc2ccco2)cc1 (stereo unspecified)	none (no result: TMEM16A inh, CHT block, CHT allo act)
COc1cc2c(cc1OC)C(C)=NC1(CCCCC1)C2	CHT allo act 9.8 | CHT activ conf 30.0 | HEK293 MP dye -43.5
CC(NC(=O)Cn1c(NCCO)nc2ccccc21)C1CC2CCC1C2 (stereo unspecified)	none | CHT activ conf 38 | HEK293 MP dye inactive
O=S(=O)(Nc1nc2ccccc2nc1N1CCc2ccccc2C1)c1ccc(Br)cc1	none
CC1CCc2c(sc3ncnc(SCC(=O)Nc4ccc(C(=O)O)cc4)c23)C1 (stereo unspecified)	none
COC(=O)c1cn(CCOc2ccc(C)cc2)c2ccccc12	none
N#C/C(=C/c1ccc(C(=O)O)cc1)C(=O)Nc1ccccc1	none
CCCCOc1ccccc1C1CC(=O)NC2=C1C(=O)CCC2 (stereo unspecified)	CHT allo act 11 | CHT activ conf 73 | HEK293 MP dye inactive
COC(=O)[C@H]1C[C@@H]1[C@H](NC(=O)c1ccccc1)c1ccccc1	none
Cn1c(=S)c2[nH]c(SCCN3CCCC3)nc2n(C)c1=O	none
O=C(NCc1ccc(F)cc1)c1cc(C(=O)C2CC2)c[nH]1	none
CCOC(=O)c1sc(SCc2ccccc2)c2c1CC(C)(C)CC2=O	none
Cc1ccc(OCC(=O)N/N=C/c2c[nH]c3ccccc23)c([N+](=O)[O-])c1	none
CCN(CC)Cc1cc(Nc2ccnc3cc(Cl)ccc23)ccc1O	CHT allo act 7.5! | CHT activ conf 48.2 | HEK293 MP dye -51.9
Nc1ccc(C(=O)OCc2ccncc2)cc1[N+](=O)[O-]	none | CHT activ conf 34.8 | HEK293 MP dye -30.6
